This is a sample that favours compounds with a hit; in the whole collection about 27% have one here.
sEH activator: soluble epoxide hydrolase (human) activation | purified human sEH enzymatic activity, activator screen | activation, % at 2 µM | 91,000 tested, 0.04% active | AID 717; in the data active = activation above about 37%
sEH inh: soluble epoxide hydrolase (human) inhibition | P34913 | recombinant human sEH enzymatic activity assay | inhibition, % at 2 µM | 91,000 tested, 0.34% active | AID 707; in the data active = inhibition above about 80%
CYP2C19 act: activators of human cytochrome P450 2C19. P33261. recombinant CYP2C19, luciferin-H EGE luminescence; hits give high values; 0 = fully inhibited enzyme, 1 = untreated enzyme. activation factor at 5 µM. 96,000 tested, under 10 active;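 active = activation factor of at least 2 at 5 µM in the primary screen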;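 also: 0 = wells with 2.5 mM tranylcypromine and 1 = vehicle-only wells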
Target sequence (P33261 whole entry, looked up): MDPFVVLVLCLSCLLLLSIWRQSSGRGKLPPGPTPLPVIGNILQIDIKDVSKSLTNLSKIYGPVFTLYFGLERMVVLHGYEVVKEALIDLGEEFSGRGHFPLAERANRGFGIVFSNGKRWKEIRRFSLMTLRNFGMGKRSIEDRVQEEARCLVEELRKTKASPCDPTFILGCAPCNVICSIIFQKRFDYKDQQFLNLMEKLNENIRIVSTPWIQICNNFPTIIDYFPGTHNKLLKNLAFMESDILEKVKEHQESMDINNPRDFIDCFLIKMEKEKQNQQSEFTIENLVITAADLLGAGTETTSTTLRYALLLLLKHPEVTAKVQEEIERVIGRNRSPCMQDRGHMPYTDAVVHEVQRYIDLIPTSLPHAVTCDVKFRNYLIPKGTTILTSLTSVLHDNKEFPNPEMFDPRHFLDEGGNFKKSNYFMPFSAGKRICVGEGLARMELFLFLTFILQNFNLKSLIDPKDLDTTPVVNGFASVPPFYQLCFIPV
CYP2C9 activ: activators of human CYP2C9 | P11712 | recombinant CYP2C9, luciferin-H conversion, luminescence; hits give high values; factor 1 = untreated enzyme, 0 = blocked | activation factor at 5 µM | 96,000 tested, 1.4% active | AID 1024;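 active = activation factor of 2 or more for CYP2C9 at a 5 µM dose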;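 also: 0 = sulfaphenazole-blocked wells and 1 = vehicle-only wells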
CYP2C19 inhib: inhibitors of human CYP2C19; P33261; CYP2C19 Supersomes, luciferin-H EGE luminescence, 30 min; inhibition, % at 5 µM; 96,000 tested, 21% active; AID 778;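 active = CYP2C19 inhibition above a set limit at 5 µM in the primary screen, cut at about 50% in these data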;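 also: plate controls were negative control wells for no effect and 2.5 mM tranylcypromine positive control for full effect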
CYP2C9 inhib: human CYP2C9 inhibition. AID 777. P11712. 96,000 tested, 20% active. CYP2C9 Supersomes, luciferin-H conversion, luminescence. inhibition, % at 5 µM;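 active = blocking of liver enzyme CYP2C9 beyond about 50% at 5 µM, limit read from the data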
* marks the source's active call; other numbers are inactive results; . = no result shown.

SMILES	sEH activator	sEH inh	CYP2C19 act	CYP2C9 activ	CYP2C19 inhib	CYP2C9 inhib
N/C(=N\c1nc2c(c(=O)[nH]1)CCCC2)Nc1ccc(Oc2ccccc2)cc1	-0.8	6.2	.	.	.	.
COc1ccc(CCNS(=O)(=O)c2cccs2)cc1	-1.6	1.6	0	0.1	98.8*	89.9*
Cc1cccc(-c2nnc3sc(-c4ccccc4)nn23)c1	6.8	-8.9	0.7	0.9	29.2	11.8
Cc1cccc(NC(=O)CSc2nnc(-c3ccncc3)n2C)c1	7.8	-9.4	0.2	0.5	79.9*	52.1*
Cc1ccc(S(=O)(=O)N/N=C\c2ccc(C)o2)cc1	1.8	1.0	0.9	0.8	6.1	19.6
Cc1ccc(CNC(=O)CSc2nc3ccccc3c(=O)n2CCCO)cc1	7.3	-9.4	0.4	0.1	62.3*	87.3*
NC(=O)c1sc2nc(N3CCCCC3)c3c(c2c1N)CCCC3	.	.	0.6	0.3	42.6	68.0*
Cc1nn(-c2ccccc2)c(Cl)c1C(=O)Nc1nnc(C2CCCC2)s1	.	.	0.6	0.1	43.5	94.4*
COc1cc(C2C(C#N)=C(N)OC3=C2C(=O)CCC3)c([N+](=O)[O-])cc1OC (stereo not given)	0.3	0.4	1.1	1	-12.0	-0.5
CCCCOC(=O)C1=C(C)Nc2ncnn2C1c1cc(OC)c(OC)cc1OC (stereo not given)	.	.	1	0.6	-3.4	37.5
CC(=O)c1cc2c(cc1NC(=O)CN1CCCCC1C)OCO2 (stereo not given)	5.0	-6.9	0.6	0.9	41.7	7.1
O=C(NC(O)C(=O)c1cccs1)c1cccnc1 (stereo not given)	-6.0	8.7	1	1.1	-3.6	-6.6
Cn1c(=O)n(CCOc2ccccc2Cl)c2ccccc21	-13.5	12.3	0	0.1	96.0*	86.1*
O=C1c2ccccc2NC(c2ccccn2)N1c1ccccc1F (stereo not given)	0.8	3.4	.	.	.	.
COc1ccc(NC(=O)CSc2nc3ccccc3c(=O)n2CCNC(C)=O)cc1	11.1	-10.7	0.1	0.4	93.7*	58.5*
CCC(C)[C@H](N)c1nnc(SCc2cccc(F)c2)o1 (stereo not given in full)	-2.3	0.6	0.4	1.1	61.5*	-6.2
COc1ccc(-n2c(=O)cc(N3CC(C)OC(C)C3)[nH]c2=O)cc1 (stereo not given)	-12.9	15.9	0.9	0.9	5.6	5.6
CC(Sc1nc(NCc2ccccc2)nc(N(C)C)n1)C(=O)Nc1ccccc1 (stereo not given)	5.7	-3.0	0.4	0.2	57.6*	81.1*
COC(=O)CSC1=C(C#N)C(c2sccc2C)CC(=O)N1 (stereo not given)	-7.5	6.9	.	.	.	.
CCOC(=O)n1c(=O)oc2cc(S(=O)(=O)N3CCCCC3)ccc21	-3.9	-0.3	.	.	.	.
N#CC(C#N)=c1ccc2c(c1)NC1(CCCCC1)N=2	13.2	-9.8	0.7	0.4	29.5	56.0*
CCOc1ccc(/C(O)=C2\C(=O)C(=O)N(CCN(C)C)C2c2cc(OC)ccc2OC)cc1Cl (stereo not given)	20.3	-16.5	.	.	.	.
C=C(C)c1cccc(C(C)(C)NC(=O)N2CCN(CC(N)=O)CC2)c1	-2.9	6.6	1.1	1	-11.4	0.9
O=C(CSc1ncn(-c2ccccc2)n1)Nc1ccc2c(c1)OCCO2	.	.	0.6	0.5	43.4	45.9
Cc1ccc2[nH]c3c(c2c1)CC/C(=C/c1ccccc1)C3=O	8.1	-5.2	0.6	0.7	40.0	28.7
SMILES	sEH activator	sEH inh	CYP2C19 act	CYP2C9 activ	CYP2C19 inhib	CYP2C9 inhib
CCOC(=O)CSc1nc2c(sc(=S)n2Cc2ccco2)c(=O)n1-c1ccccc1	.	.	0.4	0.3	59.7*	68.8*
COc1ccc(S(=O)(=O)N(C)c2ccc(C(=O)N3CCC(C(N)=O)CC3)cc2)cc1	12.7	-13.0	1.1	0.5	-8.0	50.5*
COc1ccc(S(=O)(=O)NCCc2ccccc2)cc1	-4.3	6.3	0	0.8	95.3*	21.6
Cc1cccc(N(C(=O)Cn2nnc3ccccc32)C(C(=O)NC(C)(C)C)c2ccsc2)c1 (stereo not given)	2.3	-1.2	1	1	-0.1	-0.9
Cc1ccc(NC(=O)c2cccc(OCc3c(C)noc3C)c2)c(C)c1	-22.4	24.0	0.2	0.1	81.1*	88.5*
COC(=O)COc1ccc(S(=O)(=O)Nc2cc(OC)ccc2OC)cc1	34.0	-35.0	0	1.9	98.9*	-86.5

Compound activity from PubChem.
